Inconclusive results are not listed. Active and inactive are the calls of the source. Calls come from the whole dose curve; as a rule, active = well fitted inhibition curve with a large enough effect; inconclusive = small, poorly fitted or top-dose-only effect; inactive = flat fitted curve, though single readings scatter.

This assay has as its system CRL-7250. As to the kind of experiment: qHTS assay to identify novel small-molecules to repurpose for Merkel cell carcinoma treatment (AID 1296009). Note: nearly all actives have a fitted effect of over 60% in size. Conditions: MCC and control cell lines, CellTiter-Glo viability, 72 h; at 44.8 µM (top of the series) unless noted. The procedure, abridged:
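After compound transfer in DMSO, plates were kept 72 hr at 37 degree celsius. Luminescent ATP signal from CellTiter-Glo served as viability measure, normalized against DMSO and no-cell controls.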
(Quantitative high-throughput screening tests each substance at several concentrations.)
For the compound `CCN(CC)CCNC(=O)c1ccc(NC(C)=O)cc1`, the result was inactive. Regarding `O=C(Nc1cccc(C2=NCCN2)c1)Nc1cccc(C2=NCCN2)c1`, the outcome is “inactive [at 17.4 µM]”. Turning to `CC(C)(C)c1cc(C(C)(C)C)c(NC(=O)c2c[nH]c3ccccc3c2=O)cc1O`, the outcome was inactive.

On to `CC(C)(C)COc1ccc(-n2cc(C(=O)O)cn2)cc1C#N`, for which the result was inactive. Turning to `Cn1c(NCCN(CCO)CCCc2ccc([N+](=O)[O-])cc2)cc(=O)n(C)c1=O`, the call was inactive. `Cc1c(C)c2c(c(C)c1OC(=O)c1cccnc1)CC[C@@](C)(CCC[C@H](C)CCC[C@H](C)CCCC(C)C)O2`: the call was inactive. As for `CC(C)(C)C(=O)Oc1ccc2c(c1)nc(NC(=O)c1cccc([N+](=O)[O-])c1)n2CCCO`, the entry is “inactive”; as for `CC(C)OC(=O)c1cc(C(=O)OC(C)C)cc([N+](=O)[O-])c1`, “inactive [at 92 µM]”. As for `CCOc1cc(C(=O)Nc2ccc(Cl)c(-c3nc4ccccc4[nH]3)c2)cc(OCC)c1OCC`, the entry is “inactive”. As for `COc1ccc2c(c1)c1c3n2CCN(C)C3=NCC1`, the entry is “inactive”.

For the compound `Cc1cccc(C)c1NC(=O)c1ccccc1C(=O)O`, the compound was called inactive. As for `CCCCC(CC)COC(=O)c1ccc(N(C)C)cc1` (configuration not stated), the entry is “inactive”; as for `O=C(C=Cc1ccc(/C=C/C(=O)Nc2ccc(C3=NCCN3)cc2)cc1)Nc1ccc(C2=NCCN2)cc1`, “inactive”; as for `CCCn1c(=O)c2[nH]c(C34CC5CC3C[C@@H](C5)C4)nc2n(CCC)c1=O`, “inactive”. For `COc1ccc2cc(CCC(C)=O)ccc2c1`, the result was inactive.

`Cc1nnc(C(C)C)n1C1CC2CCC(C1)N2CC[C@H](NC(=O)C1CCC(F)(F)CC1)c1ccccc1` (some centres not stated): the outcome was inactive. As for `O=S(c1cc(Cl)cc(Cl)c1O)c1cc(Cl)cc(Cl)c1O`, the entry is “inactive”; as for `CC(C)OC(=O)C1=CN(C(=O)c2ccc(F)c(F)c2)CC(C)(C)c2c1[nH]c1ccccc21`, “inactive”.

For `C[C@H](NC(=O)Cc1cc(F)cc(F)c1)C(=O)N[C@@H]1C(=O)N(C)c2ccccc2-c2ccccc21`, the outcome was inactive. As for `Cc1cc2c(cc1C1(c3ccc(C(=O)O)cn3)CC1)C(C)(C)CCC2(C)C`, the entry is “inactive”; as for `CCc1c(C)[nH]c2c1C(=O)C(CN1CCOCC1)CC2` (configuration not stated), “inactive”. As for `CC(C)(C)C(O)/C=C/c1ccc2c(c1)OCO2` (configuration not stated), the entry is “inactive”; as for `CC(C)CCCC(C)CCCC(C)CCCCC(C)CCCC(C)CCCC(C)C` (configuration not stated), “inactive”. With `O=C(C1CC1)N1CC[C@@H](Cn2c(-c3ccc(-c4ccc5occc5c4)cc3)nc3cnccc32)C1`, the call was inactive. As for `CNCc1ccc(-c2[nH]c3cc(F)cc4c3c2CCNC4=O)cc1`, the entry is “inactive”. On to `C[C@]12CC[C@H](O)CC1=CC[C@@H]1[C@H]2CC[C@]2(C)C(c3cccnc3)=CC[C@H]12`, for which the outcome is “inactive [at 17.4 µM]”. As for `COc1ccccc1N1CCN(CC(O)COc2cc(OC)c(OC)c(OC)c2)CC1` (configuration not stated), the entry is “inactive”; as for `COc1ccc(-c2oc3cc(OC)ccc3c2C(=O)c2ccc(C#N)cc2)cc1`, “inactive”. As for `CCOC(=O)C(=O)CCCCCCl`, the entry is “inactive”. Take `COc1c(Cl)cc2c([nH]c3cnccc32)c1NC(=O)c1cccnc1C`: the call was inactive.

For the compound `O=C(O)[C@H](Cc1c[nH]c2ccccc12)N1C(=O)c2ccccc2C1=O`, the outcome was “inactive [at 92 µM]”. `CC1=NN(c2ccccc2)C(=O)C1`: the compound was classed as inactive. As for `C[C@@H]1CN(c2c(F)c(N)c3c(=O)c(C(=O)O)cn(C4CC4)c3c2F)C[C@H](C)N1`, the entry is “inactive [at 17.4 µM]”; as for `CC(C[N+](C)(C)C)OC(N)=O` (configuration not stated), “inactive”; as for `C1=CC2C3C=CC(C3)C2C1` (configuration not stated), “inactive [at 92 µM]”. With `CS(=O)(=O)Oc1ccc2c(NC(N)=O)c(C(=O)c3ccc(Cl)cc3Cl)oc2c1`, the call was inactive.

With `O=C1CCCC2=C1C(c1[nH]ncc1Cl)N=C(Nc1nc3ccccc3o1)N2` (configuration not stated), the outcome was inactive.

Values taken from PubChem BioAssay (NCATS).
